PubChem BioAssay AID743364 (National Center for Advancing Translational Sciences (NCATS), 2014)
Activity calls are given as the source filed them. The call rests on the fitted dose curve; in most records, active means well fitted curve in the direction sought with a large enough effect; inactive means no such curve, though single readings can be large or run the other way.

Experiment: qHTS profiling of inhibitors of Plasmodium falciparum (3D7) proliferation (acoustic dispense)
Conditions: P. falciparum 3D7 in erythrocytes, SYBR Green, 72 h; series mostly up to 49.8 µM

outcome, inactive:
CC(C=CC(=O)NO)=C[C@@H](C)C(=O)c1ccc(N(C)C)cc1
CN(C)c1ccc(C(=C2C=CC(=[N+](C)C)C=C2)c2ccc(N(C)C)cc2)cc1
CC(=O)Nc1nc(C)c(-c2ccc(Cl)c(S(=O)(=O)NCCO)c2)s1
Cc1ccc([N+](=O)[O-])cc1S(=O)(=O)N(C)N=Cc1cnc2ccc(Br)cn12
Cc1cnc(Nc2ccc(CN3CCOCC3)cc2)nc1Nc1cccc(S(=O)(=O)NC(C)(C)C)c1
COc1ccc(-c2ccc3ncc4c(c3c2)n(-c2ccc(N3CCNCC3)c(C(F)(F)F)c2)c(=O)n4C)cn1
CO[C@H]1C=CC=C(C)C(=O)NC2=CC(=O)C(NCCN(C)C)=C(C[C@@H](C)C[C@H](OC)[C@@H](O)[C@@H](C)C=C(C)[C@@H]1OC(N)=O)C2=O
Cn1cc(CNCC2CCN(c3ncc(C(=O)NO)cn3)CC2)c2ccccc21
CCc1nc(N)nc(N)c1-c1ccc(Cl)cc1
COc1cc2nc(N3CCCN(C)CC3)nc(NC3CCN(Cc4ccccc4)CC3)c2cc1OC
COc1cc([C@@H]2c3cc4c(cc3[C@@H](O[C@@H]3O[C@@H]5CO[C@@H](c6cccs6)O[C@@H]5[C@H](O)[C@@H]3O)[C@H]3COC(=O)[C@H]23)OCO4)cc(OC)c1O
COc1ccc2cc3[n+](cc2c1OC)CCc1cc2c(cc1-3)OCO2
CCc1cc(Nc2nccc(-c3c(-c4ccc(OC)c(C(=O)Nc5c(F)cccc5F)c4)nc4ccccn34)n2)c(OC)cc1N1CCC(N2CCN(S(C)(=O)=O)CC2)CC1
CC[C@H]1OC(=O)[C@H](C)[C@@H](O[C@H]2C[C@@](C)(OC)[C@@H](O)[C@H](C)O2)[C@H](C)[C@@H](O[C@@H]2O[C@H](C)C[C@H](N(C)C)[C@@H]2O)[C@](C)(O)C[C@@H](C)CN(C)[C@H](C)[C@@H](O)[C@]1(C)O
C[C@H]1[C@@H](OC(=O)CCC(=O)O)O[C@@H]2O[C@@]3(C)CC[C@@H]4[C@H](C)CC[C@@H]1[C@@]24OO3
CCN(CC)CCCC(C)Nc1ccnc2cc(Cl)ccc12 (stereo not given)
CC=C1C2C=C(C)CC1(N)c1ccc(=O)[nH]c1C2 (stereo not given)
CC[C@H]1CN2CCc3cc(OC)c(OC)cc3[C@H]2C[C@@H]1C[C@@H]1NCCc2cc(OC)c(OC)cc21
Cc1nc2cnc3ccc(C#Cc4cccnc4)cc3c2n1-c1ccc(C(C)(C)C#N)cc1
CCn1nnc2c(N3CCOCC3)nc(-c3ccc(NC(=O)Nc4ccc(C(=O)N5CCN(C)CC5)cc4)cc3)nc21
CC(C)[C@H](C(=O)Nc1ccc(C(=O)NO)cc1)c1ccccc1
Clc1ccc2c(N3CCN(CCCN4CCN(c5ccnc6cc(Cl)ccc56)CC4)CC3)ccnc2c1
C=C[C@@H]1CN2CC[C@@H]1C[C@H]2[C@H](O)c1ccnc2ccc(OC)cc12
COc1ccc2nc3cc(Cl)ccc3c(Nc3cc(CN4CCCC4)c(O)c(CN4CCCC4)c3)c2n1
CS(=O)(=O)CCNCc1ccc(-c2ccc3ncnc(Nc4ccc(OCc5cccc(F)c5)c(Cl)c4)c3c2)o1
Cn1cnc(=N)c2[nH]cnc21
CC1(C)N=C(N)N=C(N)N1c1ccc(Cl)cc1
CN([C@@H](Cc1ccc(OS(=O)(=O)c2cccc3cnccc23)cc1)C(=O)N1CCN(c2ccccc2)CC1)S(=O)(=O)c1cccc2cnccc12
Cc1cn(-c2cc(NC(=O)c3ccc(C)c(Nc4nccc(-c5cccnc5)n4)c3)cc(C(F)(F)F)c2)cn1
CO[C@@H]1C(N(C)C(=O)c2ccccc2)C[C@H]2O[C@]1(C)n1c3ccccc3c3c4c(c5c6ccccc6n2c5c31)C(=O)NC4=O (stereo not given in full)
CC(C)Oc1cc(Nc2nc(N[C@@H](C)c3ccc(F)cn3)ncc2Cl)[nH]n1
CC1(CN2CCC(n3c(=O)[nH]c4ccccc43)CC2)OCc2ccccc2-n2cccc21 (stereo not given)
NC1CCC(Nc2nc(Nc3ccc(C(=O)N4CCCCC4)cc3)c3ncn(-c4cccc(F)c4)c3n2)CC1 (stereo not given)
CO[C@H]1O[C@@H]2O[C@@]3(C)CC[C@@H]4[C@@H](C)CC[C@@H]([C@H]1C)[C@@]24OO3
COc1ncc(-c2ccc3nccc(-c4ccnnc4)c3c2)cc1NS(=O)(=O)c1ccc(F)cc1F
